Experimental data reported in PubChem BioAssay.
Active and inactive are the calls of the source. Unless noted, the rule behind the calls is not given here.

What was measured:
[1] = tested on: Wnt5a (protein binding on small-molecule microarray); experiment: small molecules binding Wnt5a protein – biophysical, small-molecule microarray, 635/667 nm fluorescence, primary screen (AID 1142); conditions: 635 nm fluorescence, higher = more signal;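 note: fluorescence read at 667 nm with signal to noise per printed feature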
[2] = ATP-based viability of Huh7 replicon cells – cell-based, CellTiter-Glo luminescence, basal, 48 h, cytotoxicity control for HCV replication inhibitor project, primary screen (AID 1143); conditions: higher = more signal, called active from +8 up or from −8 down;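 note: Huh7 hepatoma cells carrying a hepatitis C replication reporter with no stimulus; test concentration not given here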
[3] = Pseudomonas biofilm growth suppression – PAO1 strain, BacTiter-Glo luminescence, LB-PBS, primary screen (AID 1144); conditions: P. aeruginosa PAO1 biofilm, 12 h, higher = more signal
[4] = basal CRE-LacZ reporter activity in PC12 – cell-based, unstimulated, primary screen (AID 1145); conditions: no forskolin, luminescence, 4.5 h, higher = more signal, called active from +8 up or from −8 down
[5] = forskolin-driven CRE-LacZ activity in PC12 – cell-based, CRE-LacZ reporter, forskolin-stimulated, primary screen (AID 1146); conditions: luminescence, 4.5 h, higher = more signal, called active from +8 up or from −8 down;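 note: PC12 cells with 6xCRE LacZ reporter stimulated by forskolin 10 µM; beta-galactosidase reporter signal reflecting CREB driven transcription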
[6] = target: Streptavidin (Streptomyces avidinii) (UniProt P22629); experiment: compounds binding control protein streptavidin – biophysical, small-molecule microarray, 635/667 nm fluorescence, artefact control for SMM compound annotation, primary screen (AID 1147); conditions: higher = more signal;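 note: signal reflects streptavidin binding to arrayed compounds as a control protein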
[7] = probe aInhba binding on compound microarray – biochemical, small-molecule microarray, 635/667 nm fluorescence, primary screen (AID 1148); conditions: higher = more signal;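 note: score merges 667nm spot fluorescence with signal-to-noise for antibody binding to printed compounds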
Torsin-1A (Homo sapiens) [8] = target: Torsin-1A (Homo sapiens) (UniProt O14656); experiment: TOR1A wild-type binding on microarray – cell lysate, small-molecule microarray, lysate, 635/667 nm, primary screen (AID 1149); conditions: COS7 hTOR1A-WT lysate, 635 nm fluorescence, higher = more signal
Torsin-1A (Homo sapiens) [9] = target: Torsin-1A (Homo sapiens) (UniProt O14656); experiment: torsin A mutant lysate binding on microarrays – cell lysate, small-molecule microarray, COS7 lysate, 635/667 nm fluorescence, primary screen (AID 1150); conditions: COS7 hTOR1A mutant lysate, 635 nm fluorescence, higher = more signal;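 note: score pools 667 nm emission and signal to noise measuring lysate protein binding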
[10] = tested on: Sonic hedgehog protein (Shh); experiment: Sonic hedgehog microarray binding compounds – biochemical, small-molecule microarray, 635/667 nm fluorescence, primary screen (AID 1151); conditions: 635 nm fluorescence, higher = more signal;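 note: Shh protein binding to compounds spotted on small-molecule microarray slides; score combines spot fluorescence intensity with signal-to-noise across triplicate slides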

Sequence of Streptavidin (Streptomyces avidinii) (P22629 whole entry, looked up): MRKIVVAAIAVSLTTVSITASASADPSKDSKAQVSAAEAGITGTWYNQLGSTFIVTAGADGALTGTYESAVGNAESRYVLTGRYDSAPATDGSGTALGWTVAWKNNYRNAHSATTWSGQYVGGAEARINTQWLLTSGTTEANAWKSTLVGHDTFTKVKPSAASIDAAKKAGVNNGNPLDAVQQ
Sequence of Torsin-1A (Homo sapiens) (O14656 whole entry, looked up): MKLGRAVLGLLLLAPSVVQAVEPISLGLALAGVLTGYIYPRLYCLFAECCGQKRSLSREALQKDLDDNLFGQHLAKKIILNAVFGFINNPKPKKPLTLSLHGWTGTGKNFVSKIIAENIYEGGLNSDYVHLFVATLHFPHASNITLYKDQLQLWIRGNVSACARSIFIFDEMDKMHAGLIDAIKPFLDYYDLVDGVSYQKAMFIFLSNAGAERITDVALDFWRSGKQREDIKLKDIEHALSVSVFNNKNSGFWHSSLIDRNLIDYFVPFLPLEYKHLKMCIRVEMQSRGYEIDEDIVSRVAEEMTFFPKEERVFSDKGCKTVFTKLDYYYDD

Structure (SMILES)	composite z-score [1]	z-score [2]	z-score [3]	z-score [4]	z-score [5]	composite z-score [6]	composite z-score [7]	composite z-score (Torsin-1A (Homo sapiens) [8])	composite z-score (Torsin-1A (Homo sapiens) [9])	composite z-score [10]
COC(=O)[C@@]1(Cc2ccc(OC)cc2)[C@H]2c3cc(C(=O)N(C)C)n(Cc4c(OC)[nH]cc(C)c4=O)c3C[C@H]2CN1C(=O)c1ccccc1	-0.0522	-0.857 (inactive)	0.0281 (inactive)	-0.185 (inactive)	0.69 (inactive)	-0.0748	0.0882	0.0857	1.16	-1.1
COc1ccc(C#Cc2ccc3c(c2)[C@]2(C(=O)N3)[C@H](c3ccc(O)cc3)N3[C@H](c4ccccc4)[C@H](c4ccccc4)OC(=O)[C@H]3[C@@H]2C(=O)NC[C@H](O)c2ccccc2)cc1	0.365	-3.5 (inactive)	-0.654 (inactive)	-0.0246 (inactive)	-1.12 (inactive)	0.153	-0.0606	0.215	0.488	1.05
C=C(COC)/C(=C/C[C@H](OC(=O)c1ccncc1)c1cccc(OCCO)c1)c1cc(C(=O)OC)ccc1OC	0.176	-0.865 (inactive)	0.358 (inactive)	8.63 (active)	-0.616 (inactive)	-0.258	-0.024	0.63	0.849	1.38
[N-]=[N+]=NCc1ccccc1C[C@@]1(C(=O)NCC(O)CO)N=C(c2ccc(OCCCO)cc2)O[C@@H]1c1ccccc1CN=[N+]=[N-] (stereo not given in full)	0.604	-1.84 (inactive)	-0.376 (inactive)	-0.435 (inactive)	-0.554 (inactive)	1.43	0.533	0.441	1.39	-0.393
CC(C)N1CC=CC23O[C@@H]4C=CCOC(=O)[C@@H]4[C@H]2C(=O)N(CCO)[C@@H]3C1=O (stereo not given in full)	-0.967	0.273 (inactive)	-0.289 (inactive)	-1.3 (inactive)	-0.67 (inactive)	-1.05	-0.302	-2.5	-1.48	0.643
CC(C)C[C@@H]1NC(=O)[C@H]2C[C@@H](C(=O)NCCCCCNC(=O)CS)[C@@H](c3cccc(OCCO)c3)N2C1=O	1.1	-1.07 (inactive)	0.644 (inactive)	0.289 (inactive)	0.0824 (inactive)	0.024	-0.0112	1.07	0.867	2.09
COc1ccc(C(O)C2C=CC3C(=O)N(c4ccccc4)C(=O)C3N2Nc2ccc([N+](=O)[O-])cc2)cc1OCc1ccccc1 (stereo not given)	1.43	-0.317 (inactive)	0.208 (inactive)	-0.387 (inactive)	-0.588 (inactive)	0.935	1.16	-0.153	0.159	-0.381
C=CCNC(=O)[C@@H]1[C@H]2C(=O)O[C@H](c3ccccc3)[C@H](c3ccccc3)N2[C@H](c2ccccc2OCCO)[C@@]12C(=O)Nc1ccc(C#CC3=CCCCC3)cc12	0.248	-6.58 (inactive)	-1.43 (inactive)	-1.42 (inactive)	-1.45 (inactive)	0.562	0.592	0.192	0.255	1.91
C=C[C@@H](COC(C)=O)N(Cc1ccc([N+](=O)[O-])cc1)S(=O)(=O)c1ccc(Br)cc1	0.191	-1.97 (inactive)	-0.91 (inactive)	0.661 (inactive)	0.127 (inactive)	0.861	0.0869	0.474	0.0176	0.956
CCOC(=O)C1=CCC(c2ccc(C#N)cc2)N(S(=O)(=O)c2ccc(C)cc2)C1 (stereo not given)	0.445	-4.77 (inactive)	-0.0317 (inactive)	0.22 (inactive)	-0.986 (inactive)	1.87	0.211	0.375	0.709	0.409
C#CCN(C(/C=C/c1ccccc1)CO)C(C(=O)O)c1ccccc1 (stereo not given)	0.0265	-3.59 (inactive)	1.13 (inactive)	-0.0487 (inactive)	-0.53 (inactive)	0.18	0.0391	-0.407	-0.959	-0.514
CCOC(=O)C[C@H]1[C@H](OC(=O)c2ccccc2-c2ccccc2)[C@@H](NC(=O)c2ccc3ccccc3c2)c2cc(OCCCO)ccc2N1C(=O)c1ccc2ccccc2n1	0.0952	0.0364 (inactive)	-0.756 (inactive)	0.311 (inactive)	0.429 (inactive)	0.162	-0.0087	0.335	0.0486	0.575
O=C1O[C@H](c2ccccc2)[C@H](c2ccccc2)N2[C@H]1[C@@H](C(=O)O)[C@]1(C(=O)Nc3ccc(C#CC4(O)CCCCCC4)cc31)[C@H]2c1ccc(OCCO)cc1	-0.0477	-0.551 (inactive)	-1.01 (inactive)	5.5 (inactive)	14.7 (active)	1.52	0.122	0.477	0.617	0.258
[N-]=[N+]=NCc1ccccc1[C@@H]1OC(c2ccc(OCCCO)cc2)=N[C@]1(Cc1ccccc1)C(=O)N1CCCCC1	0.663	-3.77 (inactive)	-0.641 (inactive)	1.56 (inactive)	-0.546 (inactive)	0.466	0.288	-0.451	-0.271	0.0721
CCOC(=O)C1=CC[C@@H](c2ccccc2)N(S(=O)(=O)c2ccc(C)cc2)[C@H]1C(=O)OCC	0.3	-4.23 (inactive)	1.43 (inactive)	-0.415 (inactive)	-0.76 (inactive)	0.491	0.421	0.59	0.523	-0.189
COCCOC(=O)N1C(=O)[C@@]2(c3cc(C#CCC(C(=O)OC)C(=O)OC)ccc31)[C@H](C(=O)N1CCCCCCC1)[C@H]1C(=O)O[C@H](c3ccccc3)[C@H](c3ccccc3)N1[C@@H]2c1ccc(OCCO)cc1	1.42	-2.31 (inactive)	-1.02 (inactive)	-1.15 (inactive)	-0.0519 (inactive)	3.01	1.69	2.01	1.87	2.32
CC(C)(C)OC(=O)CC[C@@]1(C(=O)O)N=C(c2ccc(OCCCO)cc2)O[C@@H]1c1ccccc1N=[N+]=[N-]	0.52	0.0429 (inactive)	0.561 (inactive)	-0.183 (inactive)	-0.406 (inactive)	1.01	0.179	1.21	1.22	-0.905
CS(=O)(=O)CCOC(=O)C1=CC(CCCO)=CC(c2cccs2)N(Cc2cc3c(cc2Br)OCO3)C=C1C(=O)OCCS(C)(=O)=O (stereo not given)	0.567	-1.26 (inactive)	0.00546 (inactive)	-0.583 (inactive)	0.72 (inactive)	2.16	0.086	1.3	1.16	0.759
COc1ccc([Si](C)(C)[C@H]2[C@H](CCn3cc([C@H](O)c4ccccc4)nn3)O[C@@]3(C(=O)N(Cc4cccc(N5CCC5=O)c4)c4ccccc43)[C@@H]2C)cc1	0.42	-1.67 (inactive)	0.115 (inactive)	2.55 (inactive)	-0.157 (inactive)	0.552	-0.045	0.358	0.0772	1.9
COCCOC(=O)N1C(=O)[C@@]2(c3cc(C#CCNC(N)=O)ccc31)[C@H](c1ccccc1OCCO)N1[C@H](c3ccccc3)[C@H](c3ccccc3)OC(=O)[C@H]1[C@@H]2C(N)=O	0.116	-0.895 (inactive)	0.287 (inactive)	0.802 (inactive)	5.24 (inactive)	0.234	0.0422	0.198	0.41	1.8
COCCOC(=O)N1C(=O)[C@@]2(c3cc(C#CCCO)ccc31)[C@H](C(=O)NC[C@H](O)c1ccccc1)[C@H]1C(=O)O[C@H](c3ccccc3)[C@H](c3ccccc3)N1[C@@H]2c1ccc(O)cc1	0.0418	-0.612 (inactive)	-1.16 (inactive)	-1.29 (inactive)	-0.201 (inactive)	0.276	-0.0136	0.581	1.12	1.79
O=C1O[C@@H](c2ccccc2)[C@@H](c2ccccc2)N2[C@@H](c3ccc(OCCO)cc3)[C@]3(C(=O)Nc4ccc(C#CC5=CCCCC5)cc43)[C@@H](C(=O)O)[C@H]12	0.411	-2.22 (inactive)	-0.761 (inactive)	-0.348 (inactive)	7.68 (inactive)	1.22	0.0895	0.0714	0.97	0.658
O=C1OCCC=C[C@H]2OC34C=CCN(c5ccc6ccccc6c5)C(=O)[C@H]3N(CCCCCO)C(=O)[C@@H]4C12 (stereo not given in full)	-0.288	0.0855 (inactive)	-1.17 (inactive)	0.0645 (inactive)	-0.206 (inactive)	0.136	-0.0471	0.592	1.8	0.157
CC(C)c1ccc(NN2C(C(O)c3cccc(O)c3)C=CC3C(=O)N(c4ccccc4)C(=O)C32)cc1 (stereo not given)	0.125	-0.392 (inactive)	-0.406 (inactive)	1.39 (inactive)	1.67 (inactive)	1.52	0.0236	0.77	1.3	0.671
C=CCNC(=O)[C@H]1[C@@H]2C(=O)O[C@@H](c3ccccc3)[C@@H](c3ccccc3)N2[C@@H](c2ccc(O)cc2)[C@]12C(=O)N(C(=O)OCCOC)c1ccc(C#CCCO)cc12	0.317	-0.185 (inactive)	-0.176 (inactive)	-0.141 (inactive)	0.567 (inactive)	-0.0841	-0.0954	0.846	0.432	1.08
CN(C)C(=O)[C@]1(CCC(=O)OC(C)(C)C)N=C(c2ccc(OCCCO)cc2)O[C@@H]1c1ccccc1N=[N+]=[N-]	0.928	-1.61 (inactive)	0.878 (inactive)	0.988 (inactive)	0.0155 (inactive)	1.38	0.105	1.62	2.11	-0.149
COCCOC(=O)N1C(=O)[C@@]2(c3cc(C#CCC(C(=O)OC)C(=O)OC)ccc31)[C@H](c1ccc(O)cc1)N1[C@H](c3ccccc3)[C@H](c3ccccc3)OC(=O)[C@H]1[C@@H]2C(N)=O	0.641	-0.427 (inactive)	0.075 (inactive)	-0.329 (inactive)	0.305 (inactive)	1.04	0.215	1.61	1.35	0.922
C=CCC(OC(C)=O)[C@@H]1[C@@H](N(Cc2ccc(-c3ccccc3)cc2)C(=O)Cc2ccc(F)cc2)c2cc(OCCCO)ccc2N1C(=O)c1ccc2ccccc2n1 (stereo not given in full)	-0.212	0.0753 (inactive)	-0.201 (inactive)	2.31 (inactive)	-0.116 (inactive)	0.171	0.151	0.226	0.0886	0.321
